# Reference: ChEMBL document CHEMBL3988442, “University of Dundee, Small-Polar-MMV Screening Library” (2021)
# For some assays here: Measured potencies and affinities stand elsewhere.
# How the values were obtained:
# Set-up in all cases: scale not given: direction of the effect not stated beside the values
# [1] = target: Protein translocase subunit SecA (Escherichia coli (strain K12)) (UniProt P10408); test: Assay to Identify E. coli SecA ATPase Inhibitors; type: functional; conditions: 30 µM
# [2] = target: T1, Ubiquitin-activating enzyme e1, putative (Leishmania donovani (strain BPK282A1)) (UniProt E9BSI1); test: Leishmania donovani Ubiquitin Activating Enzyme (LdE1); type: functional; conditions: 30 µM
# T1 sequence (whole entry): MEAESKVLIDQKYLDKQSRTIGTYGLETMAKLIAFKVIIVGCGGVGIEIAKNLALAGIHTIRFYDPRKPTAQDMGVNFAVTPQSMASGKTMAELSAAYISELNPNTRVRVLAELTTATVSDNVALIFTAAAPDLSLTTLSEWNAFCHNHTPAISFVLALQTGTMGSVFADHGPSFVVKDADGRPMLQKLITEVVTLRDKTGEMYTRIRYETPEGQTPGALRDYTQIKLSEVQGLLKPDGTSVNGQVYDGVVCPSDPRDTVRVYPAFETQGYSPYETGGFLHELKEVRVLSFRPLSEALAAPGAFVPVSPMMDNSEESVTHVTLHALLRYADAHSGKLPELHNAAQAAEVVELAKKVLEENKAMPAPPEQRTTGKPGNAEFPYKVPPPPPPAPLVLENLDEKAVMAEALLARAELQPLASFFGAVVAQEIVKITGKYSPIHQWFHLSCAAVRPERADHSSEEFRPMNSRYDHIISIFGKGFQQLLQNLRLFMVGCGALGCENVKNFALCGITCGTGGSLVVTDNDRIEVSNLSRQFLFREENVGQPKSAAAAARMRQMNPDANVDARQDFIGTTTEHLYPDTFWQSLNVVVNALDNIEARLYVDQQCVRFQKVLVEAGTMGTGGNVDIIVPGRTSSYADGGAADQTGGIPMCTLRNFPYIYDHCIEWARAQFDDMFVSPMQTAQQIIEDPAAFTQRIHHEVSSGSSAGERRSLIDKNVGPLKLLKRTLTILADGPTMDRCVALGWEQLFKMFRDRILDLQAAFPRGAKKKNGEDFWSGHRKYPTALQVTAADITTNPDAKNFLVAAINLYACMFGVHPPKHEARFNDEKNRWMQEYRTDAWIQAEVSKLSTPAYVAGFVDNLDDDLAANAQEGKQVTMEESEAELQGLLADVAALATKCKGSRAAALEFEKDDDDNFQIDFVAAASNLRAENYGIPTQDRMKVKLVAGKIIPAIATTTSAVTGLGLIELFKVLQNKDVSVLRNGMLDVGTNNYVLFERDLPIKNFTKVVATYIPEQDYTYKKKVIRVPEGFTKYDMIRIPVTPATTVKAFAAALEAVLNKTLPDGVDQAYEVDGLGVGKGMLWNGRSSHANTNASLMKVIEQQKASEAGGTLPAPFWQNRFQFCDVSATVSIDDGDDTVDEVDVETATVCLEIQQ
# [3] = target: AMP-activated protein kinase, AMPK (Homo sapiens) (UniProt P54646+O43741+P54619+Q9UGJ0+Q9Y478+Q13131+Q9UGI9); test: AMP-dependent Kinase enzyme assay. An in vitro enzyme assay that detects ADP turnover that is directly proportional to AMPK activity. This uses naive AMPK that is activated during the assay with MK-8722; type: functional; conditions: 30 µM
# [4] = target: Sialic acid-binding Ig-like lectin 9 (Homo sapiens) (UniProt Q9Y336); test: Hs-Siglec9 ALPHAscreen SOP 20170721; conditions: 10 µM
# Trypanosoma cruzi = test: Trypanosoma cruzi phosphomannomutase and mannose-1-phosphate guanylyltransferase assay; type: functional; conditions: 10 µM
# [5] = target: T2, Arginase-2, mitochondrial (Homo sapiens) (UniProt P78540); test: in vitro enzyme assay to detect the production of urea directly proportional to the activity of Arginase II; type: functional; conditions: 33.3 µM; note: in the data most compounds retested in dose-response had high values
# T2 sequence (whole entry): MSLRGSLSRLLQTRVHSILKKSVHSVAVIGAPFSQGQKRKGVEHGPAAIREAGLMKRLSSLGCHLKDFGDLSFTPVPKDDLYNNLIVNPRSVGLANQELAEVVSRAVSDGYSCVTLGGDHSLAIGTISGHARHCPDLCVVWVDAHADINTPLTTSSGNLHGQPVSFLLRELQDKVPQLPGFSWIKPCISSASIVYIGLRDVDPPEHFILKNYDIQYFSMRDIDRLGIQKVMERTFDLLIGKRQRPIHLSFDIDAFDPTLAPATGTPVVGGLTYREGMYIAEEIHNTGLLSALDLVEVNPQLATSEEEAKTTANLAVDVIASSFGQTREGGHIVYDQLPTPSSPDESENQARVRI
# [6] = target: T3, Proteasome subunit beta (Trypanosoma cruzi) (UniProt O96673); test: Trypanosoma cruzi proteasome chymotrypsin-like activity (TcProtChymo) assay.; note: in the data most compounds retested in dose-response had high values; type: functional; conditions: 9.37 µM
# T3 sequence (whole entry): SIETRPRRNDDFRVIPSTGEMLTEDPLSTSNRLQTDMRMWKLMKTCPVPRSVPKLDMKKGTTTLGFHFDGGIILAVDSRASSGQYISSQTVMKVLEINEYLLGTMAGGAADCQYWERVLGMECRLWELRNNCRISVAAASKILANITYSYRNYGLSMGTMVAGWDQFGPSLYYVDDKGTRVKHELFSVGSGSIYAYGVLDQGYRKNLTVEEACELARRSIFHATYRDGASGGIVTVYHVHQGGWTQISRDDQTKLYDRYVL
# Homo sapiens = organism: Homo sapiens; test: To identify inhibition of the IFN signalling (Jak-Stat) pathway via expression of an eGFP reporter gene under the control of an IFN-stimulated response element (ISRE) containing MxA promoter.; type: functional; conditions: 30 µM
# [7] = target: T4, Tyrosyl-tRNA synthetase, putative (Trypanosoma cruzi (strain CL Brener)) (UniProt Q4DSP6); test: Trypanosoma cruzi tyrosyl tRNA synthetase (TcYRS) _High Tyrosine SOP; type: functional; conditions: 30 µM; note: in the data most compounds retested in dose-response had high values
# T4 sequence (whole entry): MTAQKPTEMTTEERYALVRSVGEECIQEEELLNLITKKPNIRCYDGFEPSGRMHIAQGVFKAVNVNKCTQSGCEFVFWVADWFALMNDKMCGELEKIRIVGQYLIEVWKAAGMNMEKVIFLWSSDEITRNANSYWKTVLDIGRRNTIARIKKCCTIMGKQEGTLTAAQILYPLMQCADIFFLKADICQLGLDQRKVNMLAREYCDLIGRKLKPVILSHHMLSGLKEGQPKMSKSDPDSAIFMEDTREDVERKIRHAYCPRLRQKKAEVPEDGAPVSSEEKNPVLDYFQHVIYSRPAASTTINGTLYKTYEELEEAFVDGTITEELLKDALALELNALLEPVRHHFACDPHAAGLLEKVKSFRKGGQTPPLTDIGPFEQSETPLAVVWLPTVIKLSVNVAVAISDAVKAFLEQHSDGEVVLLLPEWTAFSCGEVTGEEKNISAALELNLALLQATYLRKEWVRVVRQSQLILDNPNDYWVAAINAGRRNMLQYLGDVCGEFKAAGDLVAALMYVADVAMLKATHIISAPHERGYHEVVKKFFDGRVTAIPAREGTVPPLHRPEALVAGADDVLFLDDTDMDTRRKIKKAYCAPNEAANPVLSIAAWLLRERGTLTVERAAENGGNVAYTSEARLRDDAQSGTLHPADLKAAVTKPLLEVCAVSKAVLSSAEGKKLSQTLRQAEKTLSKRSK
# [8] = target: T4, Tyrosyl-tRNA synthetase, putative (Trypanosoma cruzi (strain CL Brener)); test: Trypanosoma cruzi tyrosyl tRNA synthetase (TcYRS) SOP; type: functional; conditions: 30 µM
# [9] = target: Chromo domain-containing protein 1 (Saccharomyces cerevisiae (strain ATCC 204508 / S288c) (Baker's yeast)) (UniProt P32657); test: ScCHD-1 Enzyme Inhibition Assay; type: functional; conditions: 30 µM; note: in the data most compounds retested in dose-response had high values
# Chain of Chromo domain-containing protein 1 (Saccharomyces cerevisiae (strain ATCC 204508 / S288c) (Baker's yeast)) (P32657 whole entry, the tested form may be a part): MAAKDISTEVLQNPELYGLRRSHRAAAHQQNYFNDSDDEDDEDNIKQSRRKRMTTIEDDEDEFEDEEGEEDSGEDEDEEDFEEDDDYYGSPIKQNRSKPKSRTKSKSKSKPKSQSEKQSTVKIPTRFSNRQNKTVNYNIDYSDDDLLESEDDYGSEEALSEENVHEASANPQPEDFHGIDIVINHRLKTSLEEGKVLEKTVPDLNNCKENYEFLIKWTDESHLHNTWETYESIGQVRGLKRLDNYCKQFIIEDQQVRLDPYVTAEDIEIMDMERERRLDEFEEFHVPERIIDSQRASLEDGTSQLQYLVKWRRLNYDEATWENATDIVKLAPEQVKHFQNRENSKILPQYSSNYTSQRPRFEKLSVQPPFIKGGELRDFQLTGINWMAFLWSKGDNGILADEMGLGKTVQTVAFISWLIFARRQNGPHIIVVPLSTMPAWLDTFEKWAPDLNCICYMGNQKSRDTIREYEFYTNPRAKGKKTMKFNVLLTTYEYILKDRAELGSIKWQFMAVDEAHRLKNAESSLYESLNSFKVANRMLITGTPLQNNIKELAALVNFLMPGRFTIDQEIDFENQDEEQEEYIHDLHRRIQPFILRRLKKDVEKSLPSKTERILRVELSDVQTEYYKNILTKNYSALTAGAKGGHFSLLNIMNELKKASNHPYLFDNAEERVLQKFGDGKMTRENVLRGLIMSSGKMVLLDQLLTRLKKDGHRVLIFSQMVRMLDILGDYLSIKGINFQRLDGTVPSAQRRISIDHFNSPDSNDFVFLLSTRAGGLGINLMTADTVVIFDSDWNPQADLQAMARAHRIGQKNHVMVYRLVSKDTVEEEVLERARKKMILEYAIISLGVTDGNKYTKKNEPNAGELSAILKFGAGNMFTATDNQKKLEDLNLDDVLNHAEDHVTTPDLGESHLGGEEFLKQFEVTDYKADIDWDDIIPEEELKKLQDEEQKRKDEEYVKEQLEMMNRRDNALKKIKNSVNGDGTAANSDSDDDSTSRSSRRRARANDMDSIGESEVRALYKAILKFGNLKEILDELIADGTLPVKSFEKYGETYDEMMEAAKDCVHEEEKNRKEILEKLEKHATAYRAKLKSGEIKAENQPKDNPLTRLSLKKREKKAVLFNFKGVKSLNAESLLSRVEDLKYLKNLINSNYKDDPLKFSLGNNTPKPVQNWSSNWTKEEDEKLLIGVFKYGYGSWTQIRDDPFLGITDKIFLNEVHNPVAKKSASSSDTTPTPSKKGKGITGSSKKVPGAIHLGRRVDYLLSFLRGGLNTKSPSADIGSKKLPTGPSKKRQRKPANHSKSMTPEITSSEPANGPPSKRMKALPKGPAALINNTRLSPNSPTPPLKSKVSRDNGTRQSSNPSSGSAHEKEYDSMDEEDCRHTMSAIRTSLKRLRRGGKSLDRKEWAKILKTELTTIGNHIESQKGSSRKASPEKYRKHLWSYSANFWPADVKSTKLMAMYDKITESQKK
# Chain of Protein translocase subunit SecA (Escherichia coli (strain K12)) (P10408 whole entry): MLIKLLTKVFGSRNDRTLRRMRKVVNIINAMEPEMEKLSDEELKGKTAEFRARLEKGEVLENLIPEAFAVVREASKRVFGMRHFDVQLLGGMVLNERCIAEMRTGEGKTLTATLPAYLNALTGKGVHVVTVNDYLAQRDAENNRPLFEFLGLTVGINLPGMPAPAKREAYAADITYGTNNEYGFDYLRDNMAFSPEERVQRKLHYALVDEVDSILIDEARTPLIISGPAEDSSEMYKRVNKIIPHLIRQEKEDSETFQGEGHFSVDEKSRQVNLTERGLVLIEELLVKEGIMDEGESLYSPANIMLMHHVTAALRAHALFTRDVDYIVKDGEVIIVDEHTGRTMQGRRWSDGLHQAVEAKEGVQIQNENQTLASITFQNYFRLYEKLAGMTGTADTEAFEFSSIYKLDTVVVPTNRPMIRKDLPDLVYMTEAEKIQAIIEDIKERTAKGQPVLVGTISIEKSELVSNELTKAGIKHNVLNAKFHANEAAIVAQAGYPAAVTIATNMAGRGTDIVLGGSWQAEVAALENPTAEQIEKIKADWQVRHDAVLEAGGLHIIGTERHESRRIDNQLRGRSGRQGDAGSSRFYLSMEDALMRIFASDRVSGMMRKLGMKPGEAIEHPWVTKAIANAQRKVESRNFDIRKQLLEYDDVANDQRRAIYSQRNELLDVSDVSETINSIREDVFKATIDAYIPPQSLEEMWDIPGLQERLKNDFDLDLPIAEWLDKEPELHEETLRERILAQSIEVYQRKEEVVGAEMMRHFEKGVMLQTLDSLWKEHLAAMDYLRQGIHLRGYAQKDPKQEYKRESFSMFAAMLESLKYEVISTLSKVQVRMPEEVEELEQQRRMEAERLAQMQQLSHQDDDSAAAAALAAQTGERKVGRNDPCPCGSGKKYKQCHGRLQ
# Chain of Sialic acid-binding Ig-like lectin 9 (Homo sapiens) (Q9Y336 whole entry): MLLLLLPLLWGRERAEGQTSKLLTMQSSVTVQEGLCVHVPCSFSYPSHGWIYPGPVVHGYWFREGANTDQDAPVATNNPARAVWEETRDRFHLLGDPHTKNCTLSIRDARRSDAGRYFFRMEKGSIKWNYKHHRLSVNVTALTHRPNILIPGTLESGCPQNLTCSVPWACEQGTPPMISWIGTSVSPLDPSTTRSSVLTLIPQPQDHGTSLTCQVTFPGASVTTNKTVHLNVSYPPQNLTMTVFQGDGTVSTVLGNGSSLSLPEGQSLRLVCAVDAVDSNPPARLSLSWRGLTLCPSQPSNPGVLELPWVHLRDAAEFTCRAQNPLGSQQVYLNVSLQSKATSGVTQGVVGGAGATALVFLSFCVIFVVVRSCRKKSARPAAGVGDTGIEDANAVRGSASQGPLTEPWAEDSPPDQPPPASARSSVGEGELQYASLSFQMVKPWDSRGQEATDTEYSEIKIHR
SMILES,Percent Effect [1] [%],Percent Effect [2] [%],Percent Effect [3] [%],Percent Effect [4] [%],Percent Effect (Trypanosoma cruzi) [%],Percent Effect [5] [%],Percent Effect [6] [%],Percent Effect (Homo sapiens) [%],Percent Effect [7] [%],Percent Effect [8] [%],Percent Effect [9] [%]
Cc1ccc(-c2nc(CN3CCOC(Cn4cccn4)C3)cs2)o1 (configuration not stated),0.91,2.7,-3.73,5.65,7.14,0.476,12.4,4.23,2.65,9.76,0.401
CNS(=O)(=O)CCCN1CCCC1c1cc(C)on1 (configuration not stated),-2.37,0,1.65,-3.19,-3.68,-1.52,4.5,13.8,0.493,-3.8,0.192
O=C1CCC2(CCCN(C(=O)c3cscn3)C2)CN1CCc1c[nH]cn1 (configuration not stated),-3.15,7.79,-3.24,13.5,6.98,-9.65,15.1,-31.6,5.38,13.6,-5.62
O=C(NC1CC1)[C@@H]1CCO[C@@H]2CCN(C3CCOCC3)C[C@H]21,-7.35,2.6,3.75,6.23,4.62,5.52,8.49,-3.98,6.45,13.6,0.47
Cc1nc(-c2ccsc2)ccc1C(=O)NCCC1CCCO1 (configuration not stated),-8.67,0,-8.2,10,9.77,-1.92,3.51,-2.44,4.41,9.76,-10.2
COc1ccc(CCC(=O)Nc2cccnc2N2CCCC2)cc1Br,-6.14,8.11,-7.1,0.341,-5.57,2.81,3.42,13.8,5.42,6.17,-2.84
CCc1nccn1C1CCCN(C(=O)c2cnn3ccc(C)nc23)C1 (configuration not stated),-3.42,-2.7,-5.57,1.51,-0.283,-2,4.5,4.32,5.42,-6.17,-7.37
O=C(CN1CCc2cncnc2C1)NCCOc1ccccc1,-4.25,21.1,-16.1,-13.3,-2.33,-12.9,0.592,0.604,25.1,25.9,-2.98
Cc1[nH]ccc1C(=O)N1CCC(c2nnc(Cn3cccn3)n2C)CC1,-2.68,2.74,-3.04,10.2,2.98,1.6,6.42,-10.2,5.21,13.6,1.58
CCN1CCC2(CC1)CC(NC(=O)N(C)C)c1cc(C)ccc12 (configuration not stated),-2.37,16,4.2,0.476,3.28,-52.9,14.4,-15.2,8.33,-50,-7.48
Cc1cccc2cc(CNCCCN3CCOCC3)c(=O)[nH]c12,-7.31,17.6,-2.19,3.5,6.13,-2.09,11.2,2.24,3.23,14.3,-27.6
COC(=O)CCN1CCCC1c1cccc2c1OCCO2 (configuration not stated),-3.03,-2.67,-0.184,36,-0.682,-2.6,-1.92,5.8,3.83,3.7,3.53
COCCC(=O)N1CC[C@@H](N(C)C)[C@@H]1Cc1ccccc1,-3.9,5.33,10.6,4.93,-0.394,-1.17,5.37,-2.67,5.32,6.41,-0.866
CCn1nc(C(=O)N2CCCC(n3cncn3)C2)ccc1=O (configuration not stated),-3.67,5.2,7.01,5.16,6.76,2.74,9.78,-15.3,0.952,11.8,-10.3
O=C(Cc1ccc2c(c1)OCCO2)NC1CCN(CC(F)F)CC1,-6.42,7.79,6.85,8.97,-3,0,6.93,-4.72,3.88,9.76,-6.97
CC(C)NC(=O)N1CC[C@@H]2CN(Cc3ccccc3)S(=O)(=O)[C@@H]2CC1,-7.87,-13.5,131,-3.29,-6.16,0.319,6.09,29.7,-5.41,-5.13,-1.09
CN(C)C(=O)COC[C@]12COC[C@H]1CN(Cc1ccoc1)C2,-2.44,2.7,-3.89,10.2,5.77,7.69,2.49,5.51,4.3,1.24,-5.77
N#Cc1ccccc1OCCN1CCC(N2CCNC2=O)CC1,-1.9,5.41,-4.78,2.6,0.65,-1.29,6.28,8.35,6.93,13.4,-0.203
COc1cccc(CN2CCN(c3ccc4nncn4n3)C(C)C2)c1 (configuration not stated),-6.29,-20.8,-1.07,-4.72,-3,0.712,-1.86,85.3,6.8,-2.44,5.81
CN(c1ccc(C(=O)NCCCN2CCOCC2)c(Cl)c1)S(C)(=O)=O,-5.85,5.2,-0.453,13.2,4.23,-13.8,7.16,-1.2,5.38,11.1,-6.36
CC(=O)NCC(=O)N1Cc2nccn2CC(Cn2cccn2)C1 (configuration not stated),-2.33,-2.7,5.56,-2.67,-5.38,1.59,18.6,3.41,5.41,7.69,-0.528
Cc1nc(CN(C)C2CCN(CC(=O)N3CCOCC3)C2)no1 (configuration not stated),-3.5,18.9,-5.27,-3.82,-3.62,-3.14,1.98,1.74,5.94,18.3,-3.28
